From the supplement of paper PMC9433436
± gives the standard deviation of the averaged measurements. Whole data set: some 4,100 sequences, median “relative kcat/Km (krel) vs genomic leader AAAGAU” near 1.7, cut for the highest 2% near 6.5. Shown is part of a subset that was picked to be rich in the highest values.

Molecular target: T1, E. coli RNase P holoenzyme (M1 P RNA + rnpA protein) (UniProt P0A7Y8)
T1 sequence: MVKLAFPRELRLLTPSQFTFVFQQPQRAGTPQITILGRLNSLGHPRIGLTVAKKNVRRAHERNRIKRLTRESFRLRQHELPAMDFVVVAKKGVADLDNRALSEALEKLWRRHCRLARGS
Test: relative kcat/Km (krel) vs genomic leader AAAGAU (relative (reference leader = 1)); higher = faster RNase P cleavage
Method: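 HTS-Kin: a pool of ptRNA-Met (21C construct) with all 4096 combinations of 5' leader nucleotides N(-6) to N(-1) was processed in vitro by E. coli RNase P (P RNA + rnpA/C5 protein) under multiple-turnover conditions at 37 C, pH 8, 17.5 mM MgCl2. Residual substrate was Illumina-sequenced at several fractions reacted, and relative kcat/Km (krel) was computed by internal competition kinetics, calibrated to the genomic leader (AAAGAU = 1). The listed hexamer is the varied N(-6)..N(-1) leader (DNA letters), and it sits between a fixed 5' stem-loop flank (GCAUGCACGAAAGUGCGUGCUAUGAA) and the mature tRNA-Met starting GGCUACGUAGCUCAGUUGG. Two technical replicates are averaged.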

[1] = fraction of substrate reacted: ~9-10% (9.79% repeat 1, 9.1% repeat 2)
[2] = fraction of substrate reacted: ~13-16% (15.68% repeat 1, 13.17% repeat 2)
[3] = fraction of substrate reacted: ~26-29% (28.66% repeat 1, 26.4% repeat 2)

Row | Sequence | relative kcat/Km [1] | relative kcat/Km [2] | relative kcat/Km [3]
1 | CGGATT |  |  | 0.799 ± 0.34
2 | CGGGCA | 1.28 ± 0.55 | 0.965 ± 0.75 | 0.825 ± 0.17
3 | ATGTAC | 3.03 ± 0.37 | 3.81 ± 0.94 | 5.39 ± 2.7
4 | TGCCAA | 3.18 ± 1.1 | 2.55 ± 0.62 | 4.09 ± 1
5 | AACCAT | 2.62 ± 1.1 | 2.62 ± 0.3 | 4.77 ± 2
6 | TAATCG |  | 0.624 ± 0.13 | 1.73 ± 0.43
7 | CTTAAG | 1.2 ± 0.59 | 1.63 ± 0.79 | 2.28 ± 0.23
8 | TACGCA | 2.71 ± 1.7 | 4.27 ± 0.58 | 6.64 ± 3.4
9 | CGCTAT | 3.49 ± 0.87 | 4.44 ± 1.6 | 5.95 ± 2.4
10 | GATAAC | 2.1 ± 0.44 | 2.81 ± 0.13 | 3.66 ± 1
11 | GGCCTC | 1.28 ± 0.39 | 0.933 ± 0.5 | 1.94 ± 0.76
12 | AGTCAG | 2.12 ± 2 | 1.91 ± 0.42 | 3.69 ± 0.62
13 | GTGCCC | 1.01 ± 0.23 | 0.583 ± 0.44 | 1.13 ± 0.088
14 | TTATAA | 3.65 ± 1.4 | 4.53 ± 0.46 | 6.51 ± 2.4
15 | TACTGC | 3.83 ± 1.5 | 4.1 ± 0.86 | 5.96 ± 1.5
16 | GGCTAT | 2.25 ± 0.98 | 1.99 ± 0.48 | 2.88 ± 0.85
17 | TTCATC | 4.42 ± 1.8 | 5.94 ± 0.79 | 8.86 ± 3.8
18 | ATTTAA | 3.55 ± 1.8 | 4.39 ± 0.62 | 5.24 ± 1.9
19 | TATTGC | 3.74 ± 1.7 | 4.4 ± 0.4 | 6.68 ± 3.2
20 | GACGAG |  | 1.49 ± 0.19 | 3.3 ± 0.29
21 | GTAGCC | 1.99 ± 0.12 | 1.48 ± 0.66 | 2.13 ± 0.51
22 | CTAATT | 2.55 ± 1 | 1.92 ± 0.32 | 2.36 ± 0.52

Row | Sequence | relative kcat/Km [1] | relative kcat/Km [2] | relative kcat/Km [3]
23 | TCACGC | 2.24 ± 0.65 | 3 ± 0.93 | 4.05 ± 1.5
24 | CATTAC | 4.77 ± 1.5 | 5.16 ± 0.98 | 7.24 ± 2.8
25 | ACTAAC | 1.48 ± 0.31 | 1.42 ± 0.44 | 2.32 ± 0.65
26 | CCCATA | 2.83 ± 1.3 | 3.03 ± 0.6 | 4.43 ± 1.7
27 | AACCGA | 2.67 ± 0.52 | 3.23 ± 0.34 | 4.66 ± 1.2
28 | ACTAGG |  |  | 0.408 ± 0.15
29 | ACGTAT | 2.73 ± 1.2 | 3.73 ± 1.2 | 5 ± 1.8
30 | TGCTCT | 0.944 ± 0.33 | 1.02 ± 0.37 | 1.5 ± 0.59
31 | AACTGG |  |  | 0.249 ± 0.046
32 | GACAGA | 3.09 ± 0.71 | 4.59 ± 1.2 | 6.53 ± 2.4
33 | TTTTGC | 3.65 ± 1.3 | 4.42 ± 1.1 | 6.61 ± 2.8
34 | CTTTAT | 4.88 ± 2 | 5.78 ± 0.63 | 8.16 ± 3.3
35 | TACTAG | 3.46 ± 2 | 3.248 ± 0.0033 | 5.53 ± 2
36 | AATTAA | 2.86 ± 2 | 3.37 ± 0.39 | 4.73 ± 1.6
37 | TTCCAC | 5.3 ± 2 | 6.51 ± 1.3 | 9.46 ± 4.2
38 | TTTTAC | 3.74 ± 1.1 | 4.76 ± 1.2 | 7.2 ± 3.2
39 | AACCCG |  |  | 0.785 ± 0.38
40 | TACGCC | 3.64 ± 0.043 | 5.35 ± 1.7 | 7.66 ± 3.3
41 | GCTGTC | 1.58 ± 0.93 | 0.624 ± 0.091 | 0.9566 ± 0.0067
42 | CTCTCC | 3.04 ± 0.91 | 4.91 ± 0.6 | 6.17 ± 2.2
43 | ACATCT | 2.62 ± 1.1 | 3.25 ± 0.78 | 4.12 ± 1.9
44 | ATCCCA | 2.69 ± 1.7 | 2.52 ± 0.24 | 3.52 ± 0.92

Row | Sequence | relative kcat/Km [1] | relative kcat/Km [2] | relative kcat/Km [3]
45 | GCCAAC | 1.34 ± 0.25 | 1.28 ± 1.1 | 3.94 ± 1
46 | CGGACC | 0.889 ± 0.39 | 0.714 ± 0.41 | 0.577 ± 0.38
47 | TCCTGG | 0.344 ± 0.27 | 0.715 ± 0.34 | 1.15 ± 1.1
48 | GGCAAA | 2.21 ± 1 | 3.13 ± 0.17 | 3.46 ± 0.93
49 | GACAAG | 2 ± 1.4 | 2.152 ± 0.02 | 4.06 ± 0.99
50 | ATCTAG | 2.49 ± 0.96 | 3.16 ± 1 | 5.72 ± 2.4
51 | TTTTAA | 4.32 ± 1.7 | 4.88 ± 0.61 | 6.68 ± 2.5
52 | TGTTCC | 2.41 ± 1.7 | 3.08 ± 0.79 | 3.89 ± 1.1
53 | TTGCAC | 2.41 ± 1.3 | 2.27 ± 0.05 | 3.33 ± 0.78
54 | TTCCGG | 1.74 ± 1.5 | 0.738 ± 0.38 | 1.68 ± 0.19
55 | AACTCC | 3 ± 2.2 | 3.3 ± 0.49 | 4.38 ± 1.3
56 | CACTAA | 4.69 ± 2 | 6.03 ± 0.39 | 7.49 ± 2.5
57 | CTCGCC | 4.36 ± 1.6 | 5.23 ± 1.7 | 7.26 ± 2.8
58 | TCCGAC | 3.47 ± 0.1 | 4.91 ± 1.2 | 7.68 ± 3
59 | GCCTTA | 2.94 ± 1.2 | 3.35 ± 0.54 | 5.21 ± 1.5
60 | CGTTAA | 3.62 ± 0.3 | 5.04 ± 1.6 | 7.04 ± 2.8
61 | AATTTG |  |  | 0.989 ± 0.62
62 | CCGACA | 0.997 ± 0.31 |  | 0.842 ± 0.8
63 | TCATAC | 4.3 ± 0.51 | 5.72 ± 0.91 | 7.38 ± 3
64 | ACCTAG | 2.77 ± 2.8 | 2.93 ± 0.56 | 4.27 ± 0.99
65 | GGCCGA | 1.949 ± 0.015 | 2.42 ± 0.35 | 3.95 ± 1.3
